In ChEMBL document CHEMBL5308504, “Tm Shift (DSF) assay results for EUbOPEN Chemogenomics Library” (2023):

target: Bromodomain-containing protein 4 (Homo sapiens) (UniProt O60885); conditions: Compound concentration 20.0 uM, Protein concentration 2.0 uM, Result type QC Liability

Structure (SMILES)	ΔTm
CCCS(=O)(=O)N[C@H]1C[C@@H](N(C)c2ncnc3[nH]ccc23)C1	-0.54 °C
CN(C)C/C=C/C(=O)Nc1ccc(C(=O)Nc2cccc(Nc3ncc(Cl)c(-c4c[nH]c5ccccc45)n3)c2)cc1	-2.3 °C
COC[C@@H](C)N[C@H]1CC[C@H](Nc2cc(-c3cccc(NCC4(C#N)CCOCC4)n3)c(Cl)cn2)CC1	-0.6 °C
C[C@@H]1OCC2(CCN(c3cnc(Sc4ccnc(N)c4Cl)c(N)n3)CC2)[C@@H]1N	-2.61 °C
NC(=O)c1ccc(-c2nc(-c3ccc4c(c3)OCCO4)c(-c3ccccn3)[nH]2)cc1	-0.56 °C
O=C(O)c1ccc(CN2C[C@@H]3C[C@H]2CN3Cc2ccc(Oc3ccc(-c4ncco4)cc3)cc2)cc1	-2.1 °C
CCOC(=O)CS(=O)(=O)c1ccc([C@@H](CO)NC(=O)c2cc3c(Cl)c(Cl)c(C)cc3n2C)cc1	-3.35 °C
Cn1ccc(Cn2cnc(-c3ccc(F)cc3)c2-c2ccnc3[nH]ccc23)n1	-1.68 °C
CN1CCN(c2ccc(-n3cc(-c4ccncc4OCC4CCNCC4)cn3)cc2)CC1	-1.52 °C
CCCCc1oc2ccccc2c1C(=O)c1cc(I)c(OCCN(CC)CC)c(I)c1	-4.02 °C
CN(C)CCCNc1ccnc(Nc2cccc(Cl)c2)n1	-2.63 °C
CN(C1CCc2c(c3ccccc3n2CC(=O)O)C1)S(=O)(=O)c1ccc(F)cc1 (stereo not given)	-1.34 °C
O=c1cc(C2CCNCC2)n2nc3cccc(Cl)c3c2[nH]1	-0.48 °C
Cc1cc(Cn2c(N3CC4(CNC4)C3)nc3c(N4CCN(C)CC4)cc(Cl)cc32)cc(C)c1F	-1.49 °C
CCCCc1c(-c2ccccc2)nc(N)nc1-c1ccc(OCc2ccccc2)c(F)c1F	-11.4 °C
